M1 ag: activates human CHRM1 receptor | P11229 | CHO-K1 hM1, Fluo-8 calcium fluorescence, agonist mode; 0% DMSO, 100% acetylcholine EC100 | activation, % at 3 µM | 360,000 compounds, 0.33% hits | AID 588814;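 active = activation above the run's mean compound activation plus 3 SD, cut at about 16% in these data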;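 note: peak over basal fluorescence ratio within a 140 s kinetic read after compound addition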
Target sequence (P11229 whole entry, looked up): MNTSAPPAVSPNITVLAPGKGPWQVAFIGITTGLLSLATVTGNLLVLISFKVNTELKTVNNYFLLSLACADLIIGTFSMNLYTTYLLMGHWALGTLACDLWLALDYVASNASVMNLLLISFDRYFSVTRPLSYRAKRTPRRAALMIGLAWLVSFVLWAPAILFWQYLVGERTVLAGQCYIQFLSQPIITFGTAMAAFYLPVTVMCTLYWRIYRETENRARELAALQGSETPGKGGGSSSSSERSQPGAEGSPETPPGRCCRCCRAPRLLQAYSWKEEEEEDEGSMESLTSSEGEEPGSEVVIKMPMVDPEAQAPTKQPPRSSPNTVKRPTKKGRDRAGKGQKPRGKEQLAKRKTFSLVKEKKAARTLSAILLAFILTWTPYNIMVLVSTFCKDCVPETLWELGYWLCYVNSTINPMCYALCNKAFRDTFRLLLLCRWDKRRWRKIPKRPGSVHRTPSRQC
CHRM1 PAM: human CHRM1 positive allosteric modulation. P11229. CHO-K1 hM1, Fluo-8 calcium fluorescence, ACh EC20; 0% = ACh EC20, 100% = maximal ACh. activation, % at 3 µM. 360,000 compounds, 0.088% hits. AID 588819; in the data active = activation above about 19%, passing the limit was not always enough
CHO-K1 Ca antag: M1 antagonist counterscreen hit in parental CHO-K1 cells. inhibition, % at 3 µM. ATP-induced calcium, Fluo-8 fluorescence. AID 602250. 360,000 compounds, 0.6% hits;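 active = inhibition above a per-plate cutoff, the plate's mean sample inhibition plus 3 SD, cut at about 24% in these data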;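 note: 0% = DMSO plus EC80 ATP and 100% = DMSO alone without ATP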
CHO-K1 Ca PAM: counter-screen for M1 PAMs: effect in parental CHO-K1 cells; 360,000 compounds, 0.02% hits; AID 602247; activation, % at 3 µM; ATP EC20, Fluo-8 calcium fluorescence; 0% at ATP EC20, 100% at ATP max;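 active = activation above the run cutoff, the mean activation of all test compounds plus 3 SD, cut at about 40% in these data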;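 note: peak over basal fluorescence ratio in a 140 s read after ATP addition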
M1 ag parental: M1 agonist counterscreen hit in parental CHO-K1 cells. Fluo-8 calcium fluorescence; scaled to maximal ATP response, vehicle zero. activation, % at 3 µM. 360,000 compounds, 0.48% hits; in the data active = activation above about 15%;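 note: untransfected CHO-K1 host cells lacking M1 receptor as counterscreen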
CHRM1 antagonist: human CHRM1 antagonism | AID 588852 | 360,000 compounds, 1.3% hits | CHO-K1 hM1, Fluo-8 calcium fluorescence, ACh EC80 antagonist | P11229 | inhibition, % at 3 µM;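 active = percent inhibition above its own plate's cutoff, namely the mean of that plate's compound wells plus 3 SD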;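 note: peak over basal fluorescence ratio during 140 s after agonist addition; 0% = ACh EC80 plus DMSO and 100% = DMSO alone without agonist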
The depositor's hits bear a star. This is a sample that favours compounds with a hit; in the whole collection about 2.4% have one here.

SMILES	M1 ag	CHRM1 PAM	CHO-K1 Ca antag	CHO-K1 Ca PAM	M1 ag parental	CHRM1 antagonist
Cn1nc(C(F)(F)F)c(C(=O)Nc2ccc(F)cc2F)c1Sc1cccc(C(F)(F)F)c1	-4	-16	-10	-6	1	34*
Cc1ccc2ccccc2c1C(O)c1ncc(-c2ccc(F)cc2)[nH]1 (stereo not given)	2	2	2	2	4	2
CN1CCCC(CC2Oc3ccccc3Sc3ccccc32)C1 (stereo not given)	-9	-24	-4	4	2	99*
COCCNC(=O)C1(C)CCCN(Cc2cn(C)c3ccccc23)C1 (stereo not given)	-6	9	-19	31	0	-21
CNC(=O)CSc1nnc(-c2ccco2)n1-c1ccccc1OC	4	25*	-9	11	0	-25
O=C(CCCc1nc(-c2ccc(Cl)cc2)no1)NC1CCCC1	0	-11	4	-5	17*	37*
COc1ccc(NS(=O)(=O)c2cccc(C(=O)NNC(=O)c3cc(S(N)(=O)=O)ccc3OC)c2)cc1	-1	10	3	-20	0	-15
CCOC(=O)C1(Cc2cccc(F)c2)CCN(Cc2cnn(CC)c2C)CC1	-11	5	-16	29	3	-11
COc1ccc(CNc2ncnc3sccc23)cc1OC	3	-4	9	-4	16*	-1
CCCN(CCC)CCCNC(=O)c1ccc2c(c1)N(CC)C(=O)c1ccccc1S2=O (stereo not given)	-6	-16	6	12	0	44*
CN(C)CCN(C(=O)c1cccc2ccccc12)c1nc2cc3c(cc2s1)OCO3	-7	-19	-10	-7	1	47*
COc1cc(OC)cc(C(=O)NCC(=O)NC(C)CCc2ccccc2)c1 (stereo not given)	-2	3	-3	5	1	0
CC(C)(C)c1cc(Cl)ccc1OCCOCCN1CCCC1	-6	1	0	-7	4	3
CC(=O)c1ccc(N2CCN(CC(O)COC(c3ccccc3)c3ccccc3)CC2)cc1 (stereo not given)	-14	-36	15	18	2	91*
COC(=O)c1ccc(C(C(=O)NCc2ccccc2)N(Cc2cccs2)C(=O)c2cnccn2)cc1 (stereo not given)	3	-15	10	6	4	21*
CCCCN(C)c1c(C)nc2ccc(C(=O)N(CC)CCN(C)C)cn12	-7	-18	-6	19	0	22
COc1cc(OC)c(-c2nc3ccccc3s2)cc1OC	-4	6	-9	1	0	-3
COc1cc(CNC[C@H]2O[C@@H](n3cnc(C(N)=O)n3)[C@H](O)[C@@H]2O)ccc1OCc1cccc(Cl)c1	-9	-1	-19	7	0	-2
CC(=O)c1c(C)oc2ccc(N(C(C)=O)S(=O)(=O)c3ccc(F)cc3C)cc12	-3	11	-8	15	1	-12
O=C1CSC(=S)N1/N=C/c1cc(Br)c(O)c(Br)c1	251*	-42	45*	-8	106*	90*
CCn1c(SCC(=O)N2CCC(C)CC2)nc2c1c(=O)n(C)c(=O)n2C	-6	28*	-2	11	1	-31
COc1ccccc1NC(=O)c1cc(OC)c(OC)cc1[N+](=O)[O-]	-8	9	10	1	16*	0
COc1cc(-c2noc(C)c2-c2ccc3[nH]ccc3c2)cc(OC)c1OC	-2	3	-11	2	2	7
NC(=O)COC(=O)c1ccc(Cl)c(S(=O)(=O)N2CCCCCC2)c1	-4	6	-16	6	1	-5
Cn1ccc2c(N3c4ccccc4CCc4ccccc43)cc3c(c21)C1CCC3C1 (stereo not given)	-12	-16	9	6	0	37*
SMILES	M1 ag	CHRM1 PAM	CHO-K1 Ca antag	CHO-K1 Ca PAM	M1 ag parental	CHRM1 antagonist
CC12CCC(=O)C=C1CCC1C2C(O)CC2(C)C(c3csc(N)n3)CCC12 (stereo not given)	-4	-29	1	2	1	42*
Cc1ccc(NS(=O)(=O)c2ccc(C(=O)NCC(c3ccco3)N3CCCCC3)cc2)cc1 (stereo not given)	8	-19	5	13	18*	11
COc1ccc(/C(C)=N/OCC(=O)Nc2nc3ccccc3s2)cc1OC	-3	-9	2	13	19*	12
Cc1ccc(NC(=S)Nc2ccc(Br)cc2)cc1	3	1	35*	-5	2	7
CCOC(=O)Nc1ccc2c(c1)N(C(=O)CN(CC)CC)c1ccccc1C=C2	-15	-35	-5	0	0	72*
O=C(c1cccc([N+](=O)[O-])c1)N1CCCN(C(=O)c2cccc([N+](=O)[O-])c2)CC1	-7	6	-12	24	1	-11
O=C(Nc1ccc(F)cc1)Nc1cnccn1	0	5	-9	13	2	-7
CCC1CN(C(=O)N2CCC(C(=O)NCCc3ccc(OC)cc3OC)CC2)c2ccccc2O1 (stereo not given)	2	-4	3	7	9	15
C=CCC1c2cccc(C(=O)OC)c2C(=O)N1c1ccccc1 (stereo not given)	-2	0	24*	-8	0	10
O=C(COC(=O)c1cnccn1)Nc1ccc(Cl)cn1	4	12	27*	-29	0	-16
O=C(O)c1cn2c3c(ccc(Cl)c3c1=O)OCC2	1	26*	-8	7	1	-28
Cc1ccc(NC(=O)COC(=O)CCCC2=NS(=O)(=O)c3ccccc3N2)cc1C	-7	2	-8	-18	0	-6
Cn1c(CSCc2ccccc2)n[nH]c1=S	-6	-4	7	-8	0	5
O=C(O)c1cccc(S(=O)(=O)Nc2ccc(-c3ccccc3)cc2)c1	-5	2	-8	10	1	-11
Cc1ccc(C(=O)OCC(=O)NC(=O)c2ccc(C(C)(C)C)cc2)c(O)c1	1	-12	15	-8	0	34*
Cc1cccc(N2C(=O)CC(N3CCN(Cc4ccc5c(c4)OCO5)CC3)C2=O)c1 (stereo not given)	-6	-13	20	-5	0	35*
Cc1ccc(CNC(=O)CO/N=C/c2ccc(C(C)(C)C)cc2)cc1	5	15	-13	39	0	-4
